Molecules are shown by their SMILES. “And” between values parts separate entries of the source, which are not always exact repeats. Equal values may be shown once. Screen size: about 16,000 compounds; about 5,800 (36%) were called active. Not shown: some 23% with an inconclusive outcome. The list shows a part of the results. Values without a mark were called inactive. Calls come from the whole dose curve; as a rule, active = well fitted curve in the direction sought with a large enough effect; inconclusive = small, poorly fitted or top-dose-only effect, or effect the other way; inactive = no such curve, though single readings can be large or run the other way.
% is set by controls: 0 for no effect and ±100 for the full control effect.

Sequence of Cytochrome P450 2C19 (Homo sapiens) (P33261 whole entry, looked up): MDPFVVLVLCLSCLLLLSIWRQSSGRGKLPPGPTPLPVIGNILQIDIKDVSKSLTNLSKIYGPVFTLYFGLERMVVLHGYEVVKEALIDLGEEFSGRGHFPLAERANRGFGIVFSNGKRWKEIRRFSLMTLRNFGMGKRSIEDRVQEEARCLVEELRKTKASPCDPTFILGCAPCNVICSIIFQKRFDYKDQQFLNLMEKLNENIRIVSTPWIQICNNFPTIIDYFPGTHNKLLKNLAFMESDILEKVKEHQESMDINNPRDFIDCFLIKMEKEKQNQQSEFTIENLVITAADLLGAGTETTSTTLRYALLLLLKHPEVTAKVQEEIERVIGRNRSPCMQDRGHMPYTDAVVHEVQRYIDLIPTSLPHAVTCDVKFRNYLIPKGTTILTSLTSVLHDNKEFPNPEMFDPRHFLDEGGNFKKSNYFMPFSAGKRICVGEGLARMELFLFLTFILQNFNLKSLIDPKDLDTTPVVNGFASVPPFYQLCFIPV

This assay has as its target Cytochrome P450 2C19 (Homo sapiens) (UniProt P33261). Briefly: Cytochrome panel assay with activity outcomes. Conditions: recombinant CYP, pro-luciferin dealkylation, luminescence, p450-cyp2c19; series mostly up to 57.1 µM.
`COC(=O)/C=C\c1cc(O)ccc1O`: the AC50 was 15.8 µM (active).

For `CN(C)c1ncc2nc(-c3ccc(F)cc3)c(=O)n(CCC#N)c2n1`, the AC50 entry is “inactive”.

For `O=C(CSc1nc2ccccc2s1)c1sc2sc3ccccc3[n+]2c1O`, the activity, negative = inhibition is -17.6% [at 11.4 µM].

On to `N#Cc1cccc(-c2nc(NCc3ccccc3)c3ccccc3n2)c1`, for which the AC50 is 6.31 µM (active).

With `CC1=NCC[N@@+]1(CCc1ccccc1)Cc1ccccc1`, the activity, negative = inhibition is 32.9% [at 11.4 µM].

Turning to `COc1ccc(CCNC(=O)c2ccccc2NC(=O)c2ccco2)cc1OC`, the AC50 is 11.2 µM (active).

Turning to `CCN1CCN(CCCNC(=O)C(NC(=O)C2CCC(C)CC2)C(C)C)CC1` (stereo not given), the AC50 result is “inactive”.

For the compound `CCn1ccc(C(=O)NC2=C(C#N)CCC2)n1`, the AC50 result was “inactive”.

As to `Cc1ccc(N=CC2=C(O)CC(c3ccco3)CC2=O)cc1` (stereo not given), the concentration at half-maximal activity (AC50) was 7.94 µM (active).

For `Cc1nc(NS(=O)(=O)c2ccccc2C)c2c3c(sc2n1)CCC3`, the AC50 is 8.91 µM (active).

For the compound `Cc1ccc(CN2CC34C=CC(O3)C(C(=O)NCc3ccc5c(c3)OCO5)C4C2=O)cc1` (stereo not given), the AC50 was 15.8 µM (active).

`C=CCNc1oc(/C=C/c2ccccc2)nc1C#N`: the AC50 is 4.47 µM (active).

In the case of `Cc1c(NC(=O)Nc2c(Cl)cccc2Cl)c(=O)n(-c2ccccc2)n1C`, the activity, negative = inhibition was 10.7% [at 11.4 µM].

For the compound `COc1cc(OC)c2c(c1Cl)O[C@@]1(C2=O)[C@H](C)CC(=O)C[C@@H]1OC`, the AC50 entry is “inactive”.

For the compound `COc1ccc(COC(=O)N/N=C2/C[C@@H](O)[C@@H](O)[C@@H]3[C@@H]4C(=O)N(c5cccc(Oc6ccccc6)c5)C(=O)[C@H]4CC[C@H]23)cc1`, the activity, negative = inhibition was -11% [at 11.4 µM].

`CC1(C)O[C@H]2[C@@H](O1)[C@@H](On1nnc3ccc(Cl)cc31)O[C@@H]2[C@@H]1COC(C)(C)O1`: the activity, negative = inhibition was 17% [at 11.4 µM].

On to `CCn1c(SCC(=O)NC(=O)NCc2ccco2)nnc1-c1cccs1`, for which the AC50 is 14.1 µM (active).

Turning to `CC[N+](CC)(CC(=O)Nc1c(C)cccc1C)Cc1ccccc1`, the AC50 entry was “inactive”.

Regarding `Cc1nnc(-c2cnn(-c3ccccc3)c2N)n1Cc1ccccc1`, the AC50 entry is “inactive”.

On to `CCn1c(CSCc2ccc(C)cc2)nnc1SCC(=O)NCc1ccccc1`, for which the AC50 is 14.1 µM (active).

Consider `COc1ccc(/C=N/NC(=S)NC2CCS(=O)(=O)C2)cc1OC` (stereo not given), for which the AC50 entry is “inactive”.

Regarding `CCOC(=O)c1cc(-c2ccc(Cl)cc2)nc2c1c(C)nn2CCC#N`, the AC50 was 14.1 µM (active).

Take `O=C(O)c1cc(-c2ccncc2)nc2ccccc12`: the activity, negative = inhibition was 15.6% [at 11.4 µM].

With `COC(=O)[C@@]1(Cc2ccc(F)cc2)[C@@H]2C(=CC(=O)[C@H]2CC(=O)C(=O)N2CCCC2)CN1C(=O)c1ccccc1`, the AC50 is 31.6 µM (active).

`COc1ccc(CNC(=O)c2cnc(C)cn2)cc1`: the AC50 was 14.1 µM (active).

`N#CCCn1c(=O)c(CCc2ccccc2)nc2cnc(Nc3ccccc3)nc21`: the AC50 result is “inactive”.

Consider `c1ccc(SCCc2ccncc2)cc1`, for which the AC50 is 447 nM (active) and 794 nM (active).

Take `COc1ccc(C2=CSC(/N=C/c3ccc(F)cc3)=NN2)cc1`: the AC50 is 17.8 µM (active).

With `COc1ccccc1N1CCN(CCN2C(=O)c3ccccc3C(C)(C)C2=O)CC1`, the AC50 entry is “inactive”.

As for `CCCC(CCC)C(=O)NNc1cc(=O)c2c(=O)n(C)c(=O)n(C)c2[nH]1`, the AC50 entry was “inactive”.

Regarding `Cc1cc(C(F)(F)F)n2nc(-c3cnn(C)c3C(F)(F)F)c(Cl)c2n1`, the AC50 is 1.78 µM (active).

For the compound `NCCNCC1CCNCC1`, the activity, negative = inhibition was 2.44% [at 11.4 µM].

`O=C(O)/C(=C\c1ccccc1)c1ccccc1`: the activity, negative = inhibition was 11.9% [at 11.4 µM].

For `CNC(=O)c1ccc(-c2sc3nc(N4CCOCC4)c4c(c3c2N)CC(C)(C)OC4)o1`, the AC50 was 11.2 µM (active).

For the compound `CN1CCN(Cc2nc3cccc4c3c([n+]2[O-])-c2ccccc2-4)CC1`, the activity, negative = inhibition was -13.4% [at 11.4 µM].

Turning to `Nc1nc2c(c(=O)[nH]1)CN(CCCN1CCOCC1)CN2`, the activity, negative = inhibition is 24.4% [at 11.4 µM].

Regarding `O=C1[C@@H]2[C@H]3[C@H](O)[C@H](O)C/C(=N/OCc4ccccc4)[C@@H]3CC[C@H]2C(=O)N1c1ccc(F)cc1F`, the activity, negative = inhibition was -20.4% [at 11.4 µM].

Turning to `Cn1cc(-c2nc3cnc(Oc4cccc(Cl)c4)nc3n(CCC#N)c2=O)c2ccccc21`, the AC50 entry is “inactive”.

With `Cc1ccc(COc2ccc(Br)cc2/C=N/O)cc1`, the AC50 was 1 µM (active).

With `CS(=O)(=O)Nc1cccc(-c2ccc3ncnc(NCCN4CCOCC4)c3c2)c1`, the AC50 result was “inactive”.

For the compound `O=C1c2ccccc2-c2ccc(NC(=O)[C@H]3CCCC[C@@H]3C(=O)O)cc21`, the activity, negative = inhibition is -17.3% [at 11.4 µM].

In the case of `COc1ccc(N(CC(=O)Nc2cccc(C)c2)S(=O)(=O)c2c(C)n[nH]c2C)cc1`, the AC50 is 0.794 µM (active).

Turning to `O=C(CNc1cccc(Cl)c1)c1ccc(Cl)cc1`, the half-maximal activity concentration (AC50) was 2 µM (active).

Consider `Clc1ccc(SCc2cc(-c3ccccc3)no2)cc1`, for which the AC50 was 1.12 µM (active).

In the case of `O=C(O)[C@@H]1[C@@H](C(=O)NCc2cccnc2)[C@@H]2C=C[C@@H]1O2`, the activity, negative = inhibition is 6.83% [at 11.4 µM].

Consider `O=C(O)c1ccccc1Nc1cccc(OCc2ccc3ccccc3n2)c1`, for which the AC50 was 5.01 µM (active).

As for `Cc1ccc(NC2c3ncccc3C(=O)N2Cc2ccc(F)cc2)cc1` (stereo not given), the AC50 was 5.01 µM (active).

Take `CCOc1c(OC(C)=O)ccc(/C=C/c2ccc3cccc(OC(C)=O)c3n2)c1[N+](=O)[O-]`: the concentration at half-maximal activity (AC50) was 10 µM (active).

Consider `Cc1ccccc1C(=O)NN(C)c1nc2ccccc2nc1C(F)(F)F`, for which the AC50 was 0.355 µM (active).

For `C/C(=C\c1ccco1)C1C(C#N)=C(N)Oc2n[nH]c(-c3ccccc3)c21` (stereo not given), the AC50 was 2.24 µM (active).

By AC50 is commonly meant the midpoint of the concentration-response curve, whichever way the signal moves.

These data come from PubChem BioAssay AID1851 (National Center for Advancing Translational Sciences (NCATS), 2009).
